# Laboratory results published in PubChem BioAssay AID1486 (The Scripps Research Institute Molecular Screening Center, 2009).
# The campaign covered roughly 220,000 compounds. About 2,400 (1.1%) were called active. The entries come from a sample that favours actives as a whole. Values without a mark were called inactive.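 Rule for the calls: active = inhibition above a per-campaign cutoff, the mean inhibition of all tested compounds plus 3 SD (cut at about 27% in these data); inactive = the rest.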
# Assay: growth loss in parental Ba/F3 cells – cell-based, murine pro-B, CellTiter-Glo luminescence, counter-screen for JAK2V617F inhibitor project (AID 1486);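 note: 0% = DMSO wells and 100% = JAK Inhibitor I control wells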
# Details: Ba/F3 parental viability, CellTiter-Glo ATP luminescence; at 5.6 µM; active compounds read high
row,SMILES,inhibition
1,COc1ccc(C(=O)Nc2nc(-c3ccc(OC)cc3)c(-c3ccc([N+](=O)[O-])cc3)s2)cc1,61.3% (active)
2,COc1ccc(-c2cc(C(F)(F)F)nc(S(C)(=O)=O)n2)cc1OC,32.3% (active)
3,O=C(Nc1ccccc1Cl)c1ccc2nsnc2c1,9.68%
4,Cc1ccc(N=C2NC(=O)c3cccc([N+](=O)[O-])c32)cc1,2.95%
5,COc1ccc(C(=O)NN(C)c2nc(-c3ccccc3)cc(C)c2S(C)(=O)=O)cc1,6.2%
6,C=CCNC(=S)N/N=C/c1ccc(C)s1,-10.6%
7,Nc1nonc1-n1nnc(C(=O)N/N=C/c2cc(Br)ccc2O)c1CSC1=NCCS1,4.7%
8,CS(=O)(=O)c1ccc2nnn(OCC(=O)Nc3cccc(C#N)c3)c2c1,-2.77%
9,COC(=O)C(C)NC(=O)COc1ccc2ccccc2c1 (centres undefined),1.41%
10,COc1cc(Cl)c(C)cc1NC(=O)[C@@H]1CCCN1C(=O)c1cccs1,6.13%
11,COc1ccc2nc(/N=C(\N)NC(=O)Nc3ccccc3)nc(C)c2c1,31.6% (active)
12,CCc1cccc(CC)c1NC(=S)NCc1ccc2[nH]c(C)cc2c1,8.67%
13,COc1ccc(NC(=O)C(CC(C)C)NS(=O)(=O)c2ccc3c(c2)CCN3C(C)=O)cc1OC (centres undefined),1.81%
14,Cc1ccc(C2CC(=O)NC(SCC(=O)OCc3ccccc3)=C2C#N)o1 (centres undefined),2.62%
15,CSCCNCc1cn(-c2ccc(F)cc2F)nc1-c1ccccc1C,5.07%
16,CCNC(=O)c1sccc1-n1cccc1,2.59%
17,CCN(CC)c1ccc(/C=N/Nc2nc(C)cc(C)n2)c(O)c1,3.74%
18,Cn1ccc(=Nc2ccc(NC(=O)c3ccc(N=c4ccn(C)c5ccc([N+](=O)[O-])cc45)cc3)cc2)cc1,29.7% (active)
19,O=C(COc1ccccc1F)NNC(=O)c1ccc(N2CCCCC2)c([N+](=O)[O-])c1,2.6%
20,Cc1ccc(CC(=O)Nc2cccc(C#N)c2)cc1,6.45%
21,C[C@@H](C(=O)N1CCNCC1)n1cc(CCC(=O)O)nn1,-3.7%
22,CCCCNS(=O)(=O)c1ccc(S(=O)(=O)n2cnc3ccccc32)cc1,1.68%

row,SMILES,inhibition
1,Cc1ccc(-c2nn(-c3ccccc3)cc2CN(Cc2ccccc2)C(=O)CCC(=O)O)o1,6.11%
2,CCN(CC)C(=O)CSC(Nc1cccc(F)c1)=C(C#N)C#N,-0.34%
3,Cc1cccc(Cn2cnc3c(N)c(C)c(C)cc32)c1,32.6% (active)
4,COC(=O)C1=C(N)Oc2c(oc(CO)cc2=O)C1c1c(F)cccc1Cl (centres undefined),1.36%
5,CN(C(=O)COc1ncnc2c1cnn2-c1ccccc1)C1CCCCC1,-1.06%
6,Cc1csc(NC(=O)c2ccc(-c3ccc(Cl)cc3Cl)o2)n1,5.38%
7,Cc1c(Cl)c([N+](=O)[O-])nn1CC(=O)NCC1CCCO1 (centres undefined),-0.44%
8,CS(=O)(=O)Nc1cccc(-c2cn3ccccc3n2)c1,7.16%
9,O=C(Nc1nc2ccc([N+](=O)[O-])cc2s1)c1ccncc1,-4.75%
10,COCCCNC(=O)/C=C/c1ccc(OCc2c(F)cccc2Cl)cc1,2.28%
11,COc1cc(NS(=O)(=O)c2ccc(NC(C)=O)cc2)cc(OC)c1,6.53%
12,CCCCCCn1c(CN2CCCCC2)nc2c1c(=O)n(C)c(=O)n2C,2.14%
13,CCn1c2ccccc2c2cc(NC(=O)Nc3ccc([N+](=O)[O-])cc3C)ccc21,-1.24%
14,CCN(CC)c1ccc(/C=N/NC(=O)c2cnccn2)c(O)c1,34.4% (active)
15,Cc1cc(OCCN2CCCC2)cc(C(C)C)c1,93.8% (active)
16,COc1ccccc1Nc1nc(N)nc(CN(C)C2CCCCC2)n1,0.48%
17,C=CCNC(=S)NNC(=O)c1cc(Cl)ccc1OC,2.83%
18,CC(C)CCN1CCN(Cc2cn[nH]c2C2CCCCC2)CC1CCO (centres undefined),5.24%
19,CCOC(=O)/C(=N\Nc1ccccc1[N+](=O)[O-])c1csc(Nc2ccccc2)n1,12%
20,CCOC(=O)N1CCN(C(=O)C2CCN(Cc3ccc(OC)cc3OC)CC2)CC1,3.57%
21,Cc1ccc(-c2cnc(NC(=O)CCC(=O)N(C)Cc3ccccc3)n2C)cc1,62.4% (active)
22,c1cnn(-c2cc(N3CCOCC3)ncn2)c1,5.98%

row,SMILES,inhibition
1,O=C(N/N=C/c1c[nH]c2ccccc12)c1cc2ccccc2o1,-2.26%
2,COC(=O)c1sccc1NC(=O)CC1C(=O)NCCN1C(=O)Nc1ccc(F)cc1F (centres undefined),-2.58%
3,Cc1cc(N/N=C\c2ccc(Br)cc2)nc(-n2nc(C)cc2C)n1,0.24%
4,Cc1ccccc1NC(=O)CN1C(=O)N/C(=C\c2cccn2-c2cccc(C(=O)O)c2)C1=O,7.07%
5,O=C(c1ccc(Cl)cc1)N1N=C(c2ccccn2)CC1(O)C(F)(F)F (centres undefined),0.67%
6,COCC(C)n1c(C)cc(C(=O)COc2ccc(C)nc2[N+](=O)[O-])c1C (centres undefined),3.84%
7,O=C(C[n+]1cc(-c2ccc(Cl)c(Cl)c2)n2c1CCC2)c1cccs1,10.5%
8,Cc1ccc(NC(=O)OCc2cncs2)cc1,8.02%
9,Cc1ccc(-c2noc(CN3CCN(Cc4ccccc4)CC3)n2)cc1,3.84%
10,Cc1nnc(N/N=C/c2ccccn2)[nH]c1=O,1.19%
11,Cc1ccc(C2CCN(C(=S)Nc3cccc(Cl)c3)C2)cc1 (centres undefined),54% (active)
12,CCOC(=O)c1ccccc1NS(=O)(=O)c1ccc(OC)cc1,5.36%
13,Cc1cc(C)n(-c2nc(C(F)(F)F)nc3ccccc23)n1,7.14%
14,Cc1ccc(Oc2nc(-c3ccccn3)nc3ccccc23)cc1,-1.39%
15,Cc1cc2c(cc1C)[n+](C)cn2CC(O)COCC1CC=CCC1 (centres undefined),77.5% (active)
16,O=c1c2ccccc2nc2n1C(CSc1ccc(F)cc1)CN2 (centres undefined),3.79%
17,CC[C@H]1CN2CCc3cc(OC)c(OC)cc3[C@@H]2C[C@@H]1C[C@H]1NCCc2cc(OC)c(OC)cc21,100% (active)
18,Cc1cc(N)n(-c2ccc(S(=O)(=O)N3CCCC3)cc2[N+](=O)[O-])n1,4.29%
19,CCCOn1c(-n2nc(C)cc2C)nc2ccccc2c1=O,34% (active)
20,O=C(O)c1cccnc1Sc1ncnc2sc3c(c12)CCC3,-7.35%
